The values that follow come from article PMC12864922, “TDP-43 directly inhibits mRNA accumulation in neurites through modulation of mRNA stability”.

Over roughly 9,900 sequences, “r (bound/input frequency ratio)” has its median near 0.7; the highest 2% begin near 6.5. Only a selection was taken, and the highest values are over-represented in it overall.

B1: ENSMUSG00000061578.946|Ksr2 (ssRNA)
RNA: GGGAGUUCUACAGUCCGACGAUCGCUUCGAUAUCCGCAUGCUAAACAAGAAGACUGCAUGUUAACGCUCCUGCCACUGUUGCCCCUUCCUUUACCCUUGGCAGACAUUGCUAAUCAAUCUCAGCACAGUUUCCAACCACAGUCAUAGAACAUUUGCCACAAAGGCCCUGGAUGUGACUAUAUGUGCUGAGAAGGGAAGGUAGUUUUCCCCCAGAAAGUCCCUUCUAAUAAACAUUGAUGACUUUAGAAUCCAUGACUCAGAAUUUUCCAGAGACCCAAUCCCUCGGGGUCCACUUAGUGAUGGCUCUUGCGGUCGCACUAGUGUGGAAUUCUCGGGUGUCAAGG
B2: ENSMUSG00000058297.101|Spock2|105:110 (ssRNA)
RNA: GGGAGUUCUACAGUCCGACGAUCGCUUCGAUAUCCGCAUGCUAAUUUGAUAUGAAAGCCCCACCACGGUCUUGUGGUGAUGAGGCAGGACCUGUACACACAGCAAGGCUUACUAUCCGUCUCCUGACAUCCGAAGAGCUCGUCGCAGCACACACUAAUGGCCCUUGGGCUGCACGUGGUUAAGCAUAGCUGUCUCUGUGGCCCAACACAAAGAGGUAAACUUACUUAAAACACAGGGGUUUUGUUGCUGUUUGUUUUUUGUUAGUUUGUUUGUUGAUAAUUGGAUUGAGGAGUUAAUCCUCUGCUCUUGCGGUCGCACUAGUGUGGAAUUCUCGGGUGUCAAGG
B3: ENSMUSG00000029636.282|Wasf3 (ssRNA)
RNA: GGGAGUUCUACAGUCCGACGAUCGCUUCGAUAUCCGCAUGCUAGCGCCAUGGCCAUCCUGGAGCCUGCGCACACGUGGCCGCUGCUGUGACUCGCUGUCCUUGGUAAUUGGUGAGAGGCUUUUUCUUUCUUUCUCAGUUCUGCUUUUCCACACUGAGACCCACCAUGUUGACAUCAUCCUCGCGACGUUGACAUUUGAGCCUUUUGUUCUGUCUCCCAUGUGCCCUGUAGAACCCAGCACUCAUGUUUGGCAAAACUUUUUUUGGUAAGGUCCUUAUGCUCUCAGGGUGGAGGGAAGACAUUACUCUUGCGGUCGCACUAGUGUGGAAUUCUCGGGUGUCAAGG
B4: ENSMUSG00000058297.560|Spock2 (ssRNA)
RNA: GGGAGUUCUACAGUCCGACGAUCGCUUCGAUAUCCGCAUGCUAACCUGGGGGUGCAAAAGGAGAUUCAAGACAUCCGUACCAAGUCAGGCAGAGCUACCCGCUUCUCAGCCCGUGUCCCACUUAAAACCGUCCGAUGUGUAAUCACUGAGCUUAGAGUUAAACAUUGUGGUCAAGUGCUUGGGUUCCGUCUGUAGAUUUAAGUGCUGACGUUGUAUCUCUCAGUAAUUUUAGAUGUCUUUUAAAAAAUCUGAACAAGUGUUAGACCCGUGUGUGCGUUGGUGGGCACUCAAGCAUCCCGUGGGCUCUUGCGGUCGCACUAGUGUGGAAUUCUCGGGUGUCAAGG

TDP-43, sequence (Q13148 whole entry): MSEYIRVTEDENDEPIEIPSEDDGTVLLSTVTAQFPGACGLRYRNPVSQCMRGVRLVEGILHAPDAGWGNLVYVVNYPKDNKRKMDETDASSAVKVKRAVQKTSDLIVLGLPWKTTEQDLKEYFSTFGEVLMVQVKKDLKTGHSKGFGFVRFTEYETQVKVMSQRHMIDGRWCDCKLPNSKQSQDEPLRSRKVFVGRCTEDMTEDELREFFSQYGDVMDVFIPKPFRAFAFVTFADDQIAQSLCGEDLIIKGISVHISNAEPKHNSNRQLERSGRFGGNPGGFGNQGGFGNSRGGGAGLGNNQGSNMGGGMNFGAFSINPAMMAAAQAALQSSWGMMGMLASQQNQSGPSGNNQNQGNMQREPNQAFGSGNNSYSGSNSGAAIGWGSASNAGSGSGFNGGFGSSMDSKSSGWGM

This assay addresses TDP-43 (Homo sapiens, UniProt Q13148 1-414). Put plainly: RNA Bind-n-Seq with designed 260-mer pool; 25 mM Tris-HCl, 150 mM KCl, 3 mM MgCl2, BSA (printed 500 mg/mL), 20 units/mL SUPERase IN; pH not stated; 500 nM RNA pool, 1 h, 4 C; TDP-43 5, 50, 500 nM; high values mean tight binding. As to conditions: protein: recombinant; tags: SBP (GST cleaved off with PreScission; pGEX-GST-SBP). In short, it runs like this: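 Streptavidin beads captured recombinant SBP-tagged TDP-43 at 5, 50 or 500 nM, and the beads were incubated for 1 h at 4 °C with 500 nM of an in vitro-transcribed pool of 260-nt 3′ UTR oligos in 25 mM Tris-HCl, 150 mM KCl, 3 mM MgCl2, BSA and SUPERase IN. After washing, bound RNA was eluted with biotin, reverse transcribed, PCR-amplified and sequenced. Binding is reported as R, the mapped-read-normalized abundance of each oligo in the bound sample divided by its abundance in the input. Two independent protein batches served as duplicates.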
As for B1, the binding signal is 0.389 R (bound/input frequency ratio). Under B2 stands 1.12 R (bound/input frequency ratio).

Consider B3, for which the binding signal was 0.86 R (bound/input frequency ratio).

For the molecule B4, the binding signal is 0.604 R (bound/input frequency ratio).
